Laboratory results: the supplement of paper PMC13380429
Values without a mark were called inactive.

Test system: Vero E6 infected with SARS-CoV-2
Assay: inhibition of SARS-CoV-2 cytopathic effect; higher = more antiviral protection, active = above 15
Settings: 48 h

Structure (SMILES)	inhibition of SARS-CoV-2 cytopathic effect (1 nM)	inhibition of SARS-CoV-2 cytopathic effect (8.33 nM)	inhibition of SARS-CoV-2 cytopathic effect (100 nM)	inhibition of SARS-CoV-2 cytopathic effect (833.33 nM)	inhibition of SARS-CoV-2 cytopathic effect (10000 nM)
CC1CCN(CC[C@H]2CCCN2S(=O)(=O)c2cccc(O)c2)CC1	1.41%	2.24%	2.25%	2.79%	0.64%
CCN(CC)C(=O)N1CCN(C)CC1 [diethylcarbamazine]	-4.87%	-4.75%	-2.46%	0.55%	-2.31%
CC(=O)C1=C(O)C=C2Oc3c(C(C)=O)c(O)c(C)c(O)c3C2(C)C1=O (stereo not drawn) [usniacin-(+)]	3.22%	2.31%	0.43%	-1.14%	-4.03%
CCOC(=O)c1ccc(O)cc1 [ethyl-paraben]	0.82%	3.38%	-1.2%	0.24%	-1.28%
C[C@H]1[C@H](C)CC[C@]2(C(=O)O)CC[C@]3(C)C(=CC[C@@H]4[C@@]5(C)C[C@@H](O)[C@H](O)C(C)(C)[C@@H]5CC[C@]43C)[C@H]12 [corosolic-acid]	-3.62%	-0.43%	-0.51%	-4.03%	-1.21%
CCCc1nc(C(C)(C)O)c(C(=O)O)n1Cc1ccc(-c2ccccc2-c2nnn[nH]2)cc1 [olmesartan]	1.89%	-1.22%	1.17%	0.82%	-0.94%
COC(=O)N[C@@H](C)CNc1nccc(-c2cn(C(C)C)nc2-c2cc(Cl)cc(NS(C)(=O)=O)c2F)n1 [Encorafenib (LGX818)]	0.31%	0.31%	2.88%	6.46%	-1.13%
Nc1nccc(-c2ccc3noc(-c4ccc(Cl)cc4)c3c2)n1 [PIM-1-Inhibitor-2]	0.72%	-0.19%	3.66%	0.83%	0.56%
CCCCOC(=O)c1cc2c(cn1)[nH]c1ccccc12 [beta-CCB]	-1.28%	-1.62%	-0.04%	-2.91%	-5.4%
COc1cc(C(=O)OCCCN2CCCN(CCCOC(=O)c3cc(OC)c(OC)c(OC)c3)CC2)cc(OC)c1OC [dilazep]	0.92%	1.04%	-0.17%	-1.09%	4.8%
Cc1cccc(-c2[nH]c(C(C)(C)C)nc2-c2ccc3c(c2)OCO3)n1	-0.26%	-0.29%	-0.87%	-5.24%	-2.91%
CC(=O)NC1CCSC1=O (stereo not given) [citiolone]	3.06%	-0.41%	-6.39%	-4.01%	2.58%
CC(=O)O[C@H]1C[C@@H]2CC[C@@H]3[C@H](CC[C@@]4(C)[C@H]3C[C@H](N3CC[N+](C)(C)CC3)[C@@H]4OC(C)=O)[C@@]2(C)C[C@@H]1N1CC[N+](C)(C)CC1 [pipecuronium]	-1.2%	-0.41%	-0.11%	-1.81%	-1.58%
Cc1c(C)c2c(c(C)c1O)CC[C@@](C)(CCC[C@H](C)CCC[C@H](C)CCCC(C)C)O2 [vitamin-E]	3.32%	3.3%	2.84%	0.81%	0.23%
CCCc1c2oc(C(=O)O)cc(=O)c2cc2c(=O)cc(C(=O)O)n(CC)c12 [nedocromil]	2.42%	1.24%	0.71%	1.06%	0.79%
CCS(=O)(=O)N1CCC([C@@H](C)n2c(C)c(C(=O)NCc3c(OC)cc(C)[nH]c3=O)c3ccccc32)CC1	0.38%	2.34%	0.88%	0.2%	-1.12%
COc1cc(C(C)=O)ccc1O [apocynin]	0.03%	-1.17%	-2.23%	-0.09%	1.17%
CC(C)(C)NCC(O)CSc1nc(-c2ccc(C(N)=O)s2)cs1 (stereo not given) [arotinolol]	-12.3%	-9.63%	-11%	-9.7%	-6.09%
CCn1c(-c2nonc2N)nc2cnc(Oc3cccc(NC(=O)c4ccc(OCCN5CCOCC5)cc4)c3)cc21	3.5%	0.11%	-2.86%	-4.75%	-5.7%
Cc1cn([C@H]2C=C[C@@H](CO)O2)c(=O)[nH]c1=O [stavudine]	-1.15%	2.97%	4%	2.52%	-1.21%

Structure (SMILES)	inhibition of SARS-CoV-2 cytopathic effect (1 nM)	inhibition of SARS-CoV-2 cytopathic effect (8.33 nM)	inhibition of SARS-CoV-2 cytopathic effect (100 nM)	inhibition of SARS-CoV-2 cytopathic effect (833.33 nM)	inhibition of SARS-CoV-2 cytopathic effect (10000 nM)
CCOC(=O)[C@@](C)(N)Cc1ccc(O)c(O)c1 [methyldopate]	6.97%	1.54%	-0.9%	1.46%	2.33%
NC(=O)CCCCn1ccc(/N=C(\N)NCC(F)(F)F)n1	0.43%	2.16%	-1.98%	0.05%	-0.82%
COc1nccc(-c2c(-c3ccc(F)cc3)ncn2C2CCNCC2)n1	-7.74%	0.83%	-2.49%	-2.73%	7.05%
Cc1ccccc1C(=O)c1ccc(Nc2ccc(Br)cc2N)cc1Cl	1.98%	1.13%	-4.39%	-0.22%	3.01%
CSc1ccc2c(c1)N(CCC1CCCCN1C)c1ccccc1S2 (stereo not given) [thioridazine]	1.41%	3.38%	-2.55%	1.05%	41.9% (active)
COc1ccc(CCN2CCN(CCCc3ccccc3)CC2)cc1OC [cutamesine]	1.71%	0.69%	3.33%	2.23%	-5.76%
N[C@@]1(C(=O)O)CC[C@H]2[C@H](C(=O)O)[C@H]21 [eglumetad]	0.4%	-0.24%	-0.34%	-0.18%	2.06%
O=C1[C@@H]2[C@H]3CC[C@H](C3)[C@@H]2C(=O)N1C[C@@H]1CCCC[C@H]1CN1CCN(c2nsc3ccccc23)CC1 [lurasidone]	-0.28%	0.05%	1.73%	3.11%	-6.2%
COc1cc(COc2cc(N)c(Cl)cc2C(=O)CCC2CCN(CCNS(C)(=O)=O)CC2)cc(OC)c1	0.91%	2.62%	-0.09%	2.63%	28.3% (active)
CC(C)=CCC/C(C)=C/CC/C(C)=C/CC[C@]1(C)CCc2cc(O)cc(C)c2O1 [delta-tocotrienol]	0.39%	-1.44%	2.83%	7.95%	2.88%
C=CC(=O)c1ccc2ccccc2c1 [JAK3-inhibitor-V]	-1.46%	-1.7%	-2.73%	-2.88%	1.9%
O=C(CCCCCCC(=O)Nc1ccccc1)NO [vorinostat]	-0.07%	0.67%	-0.77%	-5.85%	-23.6%
O=C(O)CCc1c(C(=O)O)[nH]c2cc(Cl)cc(Cl)c12	0.7%	2.79%	1.68%	-2.26%	0.81%
CN1[C@@H]2CC[C@H]1C[C@@H](OC1c3ccccc3CCc3ccccc31)C2 [deptropine]	0.19%	0.38%	1.32%	-0.87%	12.7%
O=C(NCCN1CCC2(CC1)C(=O)NCN2c1cccc(F)c1)c1ccc2ccccc2c1	0.75%	3.53%	1.66%	1.45%	83.1% (active)
CS(=O)(=O)Nc1ccc2oc3c(OC(F)F)ccc(C(=O)Nc4c(Cl)cncc4Cl)c3c2c1 [oglemilast]	-1%	0.83%	1.63%	0.94%	1.89%
CN1CCN(C(=O)c2nc3ccc(Cl)cc3[nH]2)CC1	-2%	1.3%	0.78%	1.23%	1.76%
COc1ccc(NS(=O)(=O)c2ccc(N)cc2)nn1 [sulfamethoxypyridazine]	3.44%	2.28%	2.29%	3.71%	2.16%
CC(=O)O[C@H]1C[C@@H]2CC[C@@H]3[C@H](CC[C@@]4(C)[C@H]3C[C@H]([N+]3(C)CCCCC3)[C@@H]4OC(C)=O)[C@@]2(C)C[C@@H]1[N+]1(C)CCCCC1 [pancuronium]	-2.97%	-1.22%	-0.15%	-0.93%	-1.28%
